PubChem BioAssay AID488969 (Vanderbilt High Throughput Screening Facility, 2010)
The full ranking holds about 110,000 compounds; the median of “z-score” is about -0.1, and the highest 2% start at about 2. This is one part of a sample in which the highest values are shown more often than they occur. Active and inactive are the calls of the source.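 Rule for the calls: active = z-score in the third read window above 3 or below -3; inactive = the rest.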

target: Metabotropic glutamate receptor 8 (Rattus norvegicus) (UniProt P70579); assay: mGluR8 Gi/Go-coupled signaling modulation – cell-based, rat, thallium flux, HTS, primary screen (AID 488969); settings: HEK293 rat mGluR8, GIRK (G protein-gated inwardly rectifying potassium channel) thallium flux, FluoZin2; at 10 µM; stronger effect = higher value; submaximal glutamate (EC20) added with thallium
Sequence (P70579 whole entry, looked up): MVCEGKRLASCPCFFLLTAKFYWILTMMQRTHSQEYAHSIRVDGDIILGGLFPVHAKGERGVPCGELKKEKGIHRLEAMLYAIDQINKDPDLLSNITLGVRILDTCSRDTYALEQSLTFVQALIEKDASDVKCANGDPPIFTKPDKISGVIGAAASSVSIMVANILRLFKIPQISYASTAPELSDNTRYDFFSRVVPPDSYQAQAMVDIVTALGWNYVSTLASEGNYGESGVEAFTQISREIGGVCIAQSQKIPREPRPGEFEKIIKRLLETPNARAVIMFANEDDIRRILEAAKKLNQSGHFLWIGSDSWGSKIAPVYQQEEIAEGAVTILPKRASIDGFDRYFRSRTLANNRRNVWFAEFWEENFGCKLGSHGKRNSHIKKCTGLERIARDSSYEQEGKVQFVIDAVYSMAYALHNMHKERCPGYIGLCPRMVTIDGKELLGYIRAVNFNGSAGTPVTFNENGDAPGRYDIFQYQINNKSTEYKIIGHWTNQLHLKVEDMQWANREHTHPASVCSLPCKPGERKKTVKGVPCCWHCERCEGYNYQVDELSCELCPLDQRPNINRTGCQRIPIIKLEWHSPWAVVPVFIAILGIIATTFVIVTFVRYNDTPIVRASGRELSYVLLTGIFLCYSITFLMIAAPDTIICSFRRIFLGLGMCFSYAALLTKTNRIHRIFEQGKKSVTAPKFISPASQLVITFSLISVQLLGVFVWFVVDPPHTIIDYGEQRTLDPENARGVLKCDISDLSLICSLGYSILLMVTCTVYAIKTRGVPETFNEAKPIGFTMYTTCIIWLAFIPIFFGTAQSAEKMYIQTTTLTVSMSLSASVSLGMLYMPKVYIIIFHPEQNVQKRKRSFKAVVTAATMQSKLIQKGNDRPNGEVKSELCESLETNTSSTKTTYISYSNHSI

Row | SMILES | z-score
1 | c1cc2c3c(cccc3c1)C(N1CCCCCC1)=N2 | 0.822
2 | Cc1ccc(C)n1-c1ccc(C(=O)NCC2CCCO2)cc1 (centres undefined) | -0.25
3 | O=c1c2cc(N3CCOCC3)ccc2[nH]c(=S)n1CCCN1CCCC1 | -0.171
4 | O=C(O)CCn1c(SCc2cccc3ccccc23)nc2ccccc21 | 2.1
5 | CC(=O)/C(=N\Nc1ccccc1)Sc1nnc(-c2ccccc2)n1-c1ccccc1 | -0.24
6 | S=c1nc(-c2ccc(Br)cc2)oc2c1CCCC2 | 4.2 (active)
7 | COc1ccc(-n2c(=O)[nH]cc(C(=O)Nc3ccc(NC(C)=O)cc3)c2=O)cc1 | 9.34 (active)
8 | Clc1ccc2[nH]c3c(NCC4CCCO4)ncnc3c2c1 (centres undefined) | -3.05 (active)
9 | Cn1nnnc1SCc1nnc(-c2ccc(F)cc2)o1 | -0.226
10 | CCOC(=O)c1c(NC(=O)CSc2nncs2)sc(C)c1-c1ccccc1 | -0.117
11 | CCCOc1ccc(C(=O)NNC(=S)NC(=O)CC)cc1 | 3.01 (active)
12 | O=C1c2ccccc2C(=O)N1c1ccc(-c2nc3ccccc3o2)cc1 | 0.248
13 | CCCn1c(O)c(CN2CCCCC2)c(C)c(C#N)c1=O | -0.183
14 | CC(=O)c1ccc(NC(=O)COC(=O)CCC(=O)c2cccs2)cc1 | 0.114
15 | COC(=O)c1ccccc1NC(=O)C1CCC(=O)N1S(=O)(=O)c1ccc(C)cc1 (centres undefined) | 0.251
16 | O=C1Nc2ccccc2/C1=C\c1cccn1-c1ccc(OC(F)(F)F)cc1 | 2.45
17 | O=C1NC(=O)C2(COC(c3ccccc3Cl)OC2)S1 (centres undefined) | -0.116
18 | O=C(OCCN1C(=O)c2cccc3c(N4CCOCC4)ccc(c23)C1=O)c1ccc(Cl)cc1 | -0.758
19 | O=C(O)CC(=O)Nc1cc(Cl)ccc1O | 0.845
20 | Cc1nn(C)c(Cl)c1NC(=O)OCc1ccccc1 | -0.064
21 | COc1ccc(N(CC(=O)NCc2ccco2)S(C)(=O)=O)cc1Cl | -0.0738
22 | CCN(CC)CC(=O)NC12CC3CC(CC(C3)C1)C2 | 2.42

Row | SMILES | z-score
23 | C=C(C)CN=C1SC(C(=O)Nc2sc3c(c2C(=O)OC)CCC3)C(N)=C1C(N)=O (centres undefined) | 0.236
24 | CCOC(=O)N1CCN(C(=O)CN(C2CCCCC2)S(=O)(=O)c2ccc(F)cc2)CC1 | 0.315
25 | CC(=O)c1ccc(NC2OC(C)C(O)C(O)C2O)cc1 (centres undefined) | 0.292
26 | COc1ccc(CCNC(=O)COC(=O)c2ccc(Br)o2)cc1OC | 0.125
27 | CCOC(=O)COc1ccc(S(=O)(=O)Nc2cccc(SC)c2)cc1 | -0.28
28 | Cc1cc(NC(=O)COc2ccc(Cl)cc2Cl)n(-c2ccccc2)n1 | 12.2 (active)
29 | CC1CCN(c2ccccc2NC(=S)NC(=O)c2ccco2)CC1 | 3.89 (active)
30 | CC1CN(C(=O)C2CC2)C(C)CN1C(=O)C1CC1 (centres undefined) | 0.00492
31 | Cc1ccc(C(=O)NC(=S)Nc2ccc(NC(=O)c3cccc(Cl)c3)cc2)cc1 | -0.278
32 | COc1ccccc1NC(=O)COc1ccc(C(F)(F)F)cc1[N+](=O)[O-] | 4.19 (active)
33 | CC(=Nc1ccccc1)C1=C(O)CCCC1=O | -0.104
34 | COc1ccc(S(=O)(=O)Nc2ccccc2C(=O)NCc2ccco2)cc1 | -0.614
35 | CC(C)CCn1c(CN2CCN(Cc3ccccc3)CC2)nc2c1c(=O)n(C)c(=O)n2C | 0.709
36 | O=C(C1CC(c2ccc(F)cc2)=NO1)N1CCCCC1 (centres undefined) | -0.0299
37 | CCN(c1ccccc1)S(=O)(=O)c1ccc(NC(=S)NC(=O)c2ccc(Br)o2)cc1 | 5.31 (active)
38 | COc1cccc(N=Cc2c(O)n(-c3cccc(C)n3)c(=O)c3ccccc23)c1 | -0.226
39 | COc1ccc(COC(=O)Nc2cc3c(C(F)(F)F)nn(C)c3s2)cc1 | -0.456
40 | CCOC(=O)c1ccc(COC(=O)c2nonc2N)cc1 | -0.0847
41 | CCCCCn1cnc2sc(CC)cc2c1=O | -0.4
42 | Cc1cc(-c2n[nH]c(=S)n2Cc2ccccc2)cs1 | 0.453
43 | Cc1cccc(CC2CC(=O)N(c3ncccn3)C2=O)c1 (centres undefined) | -0.533
44 | Cc1ccccc1C(=O)NNC(=O)c1ccc(F)cc1 | 0.0481

Row | SMILES | z-score
45 | COc1ccc(OC)c(C2C(C(N)=O)=C(C)Nc3nc(-c4cccc(Cl)c4)nn32)c1 (centres undefined) | 1.16
46 | Cc1ccc(SCCCn2cncn2)cc1 | -0.0811
47 | N#Cc1c2n(c3c(=S)nc[nH]c13)CCCCC2 | 2.2
48 | CO/N=C/c1ccc(Sc2ccccc2)c([N+](=O)[O-])c1 | -0.0163
49 | CN=c1scc(C)n1/N=C/c1ccc(O)c(O)c1O | -0.648
50 | COC(=O)c1c(NC(=O)C2COc3ccccc3O2)sc2c1CCN(Cc1ccccc1)C2 (centres undefined) | 0.0786
51 | Cc1ccc(S(=O)(=O)N2CCN(C(=O)CN3C(=O)NC4(CCOc5ccccc54)C3=O)CC2)cc1 (centres undefined) | 0.106
52 | CCC(=O)N/C(=N/c1nc(C)cc(C)n1)Nc1cccc(OC)c1 | 0.0375
53 | CC1CC(C)CN(Cc2nc(N)nc(Nc3ccc4ccccc4c3)n2)C1 (centres undefined) | 3.66 (active)
54 | CCOC(=O)CSc1cccc2cccnc12 | 4.08 (active)
55 | COc1ccc2cc(S(=O)(=O)NCCCN3CCOCC3)ccc2c1 | -0.0146
56 | COc1ccccc1NC(=S)NCCc1ccccc1 | -0.188
57 | Cn1cccc1/C=N/n1c(-c2ccc(Cl)cc2)n[nH]c1=S | 1.03
58 | COCCn1c(=S)[nH]c2ncccc2c1=O | 0.35
59 | O=C1c2ccccc2NC(c2cccc(Cl)c2)N1N=C1CCCCCC1 (centres undefined) | -0.359
60 | CCC(c1nnnn1C(C)(C)C)N1CCN(C2CCCC2)CC1 (centres undefined) | 0.224
61 | CCCCOc1ccc(C(=O)NNC(=S)NC(=O)CC)cc1 | 4.28 (active)
62 | Cc1ccccc1C(=O)NC(C(=O)Nc1nc2c(s1)CCCC2)C(C)C (centres undefined) | -0.323
63 | COc1ccc(-n2nc3ccccc3n2)cc1 | 0.249
64 | O=c1cc(NCc2ccco2)c2ccccc2o1 | -0.304
65 | OC1(c2ccc3ccccc3c2)CCN(Cc2ccccc2)C1 (centres undefined) | 2
66 | S=c1[nH]nc(-c2ccccn2)n1/N=C/c1cccs1 | -0.126

Row | SMILES | z-score
67 | Cc1cc(NC(=O)COc2ccccc2)n(-c2ccccc2)n1 | -0.119
68 | CCc1ccc(/C=C/C(=O)c2c(C)cc(C)[nH]c2=O)cc1 | -0.106
69 | CCOC(=O)C1CCN(S(=O)(=O)c2ccc(OCC(=O)OC)cc2)CC1 | 0.845
70 | Cc1ccc(NC(=O)c2nccnc2C(=O)O)cc1C | -0.208
71 | CCC(=O)Nc1cc2nn(-c3ccccc3)nc2cc1Cl | 0.0874
72 | Cc1cccc(OCC(O)Cn2c(=N)n(CCN3CCCCC3)c3ccccc32)c1 (centres undefined) | 5.06 (active)
73 | N#Cc1ccc(C(=O)Nc2nnc(-c3ccccn3)o2)cc1 | -0.232
74 | O=c1oc(-c2ccco2)nc2ccccc12 | -0.973
75 | Cc1cc(NC(=O)c2ccc(F)cc2F)n(-c2nc3ccccc3[nH]2)n1 | 0.0238
76 | O=C(NC1CCCCC1)c1ccccc1-c1ccccc1 | -0.176
77 | CCC(C)NC(=O)CSc1nc2c(sc(=S)n2Cc2ccco2)c(=O)n1-c1ccccc1 (centres undefined) | 0.437
78 | CCCC1S/C(=N/N=C/c2ccc(C)cc2)N(Cc2ccc(OC)cc2)C1=O (centres undefined) | 0.151
79 | Cc1cccc(-n2ncc3c(NCc4cccs4)ncnc32)c1 | -0.705
80 | CCN(CC)CCCn1c(C)cc2c(c1=O)C(c1ccccc1)C(C#N)=C(N)O2 (centres undefined) | 0.538
81 | COc1ccccc1NC(=O)Cc1c(F)cccc1Cl | -0.193
82 | O=C(Cn1nc(Cc2ccncc2)c2ccccc2c1=O)N1CCN(C(=O)c2ccco2)CC1 | 3.76 (active)
83 | N#Cc1c2n(c(=S)n(-c3ccccn3)c1=O)CCCCC2 | -0.927
84 | Cc1ccccc1C(=O)NC(=S)Nc1sc2c(c1C#N)CCC(C)C2 (centres undefined) | 1.82
85 | COC(=O)c1cc(-c2ccccc2)on1 | -1.87
86 | CC(=O)NC(c1cccs1)c1cc([N+](=O)[O-])c2cccnc2c1O (centres undefined) | -1.44
87 | COc1ccc(C)cc1NC(=S)NNC(=O)c1ccccc1Cl | 0.678
88 | O=C(CN1CCN(C(=S)NC2CCCC2)CC1)Nc1ccc(Oc2ccccc2)cc1 | -0.13

Row | SMILES | z-score
89 | CCn1cc(CNC(=O)/C=C/c2ccc([N+](=O)[O-])cc2)c(C)n1 | -0.204
90 | Oc1ccc(/C=N/N=C(c2ccccc2)c2ccccc2)c(O)c1O | -0.213
91 | C=CCSc1nnc(NC(=O)CSc2ccccn2)s1 | -0.421
92 | O=C(NC(=S)Nc1ccc(N2CCOCC2)cc1)c1ccc(Cl)cc1 | 0.272
93 | Nc1nc(CN2CCCCCC2)nc(Nc2ccccc2)n1 | 0.00781
94 | CCN(CC)CCN1C(=O)c2oc3ccccc3c(=O)c2C1c1ccccc1 (centres undefined) | 3.81 (active)
95 | Cc1cccc2sc(NC(=O)CSCc3ccccc3)nc12 | 0.801
96 | C/C(=N\Nc1ccc(C(=O)O)cc1)c1nc2ccccc2n1C | -0.702
97 | Cn1cccc1C(=O)N1CCN(c2cccc(C(F)(F)F)c2)CC1 | -0.386
98 | O=C(NN=c1c(=O)c2ccccc2c1=O)c1ccccc1 | 6.47 (active)
99 | COc1cc(C(=O)CSc2nncn2C)cc(OC)c1OC | -0.245
100 | Cc1onc(-c2ccccc2)c1C(=O)NCCc1ccc(Cl)cc1 | 0.00877
101 | Cc1ccc(-n2nnnc2SCC(=O)Nc2cccc(NC(=O)c3ccco3)c2)cc1C | 1.39
102 | COc1ccccc1C(=O)NC(=S)NNC(=O)c1sc2ccccc2c1Cl | 3.35 (active)
103 | COc1ccc(N2CCN(C(=S)Nc3cc(C)cc(C)c3)CC2)cc1 | 0.06
104 | O=S(=O)(NCC1CCCO1)c1ccc(S(=O)(=O)N2CCc3ccccc3C2)cc1 (centres undefined) | 0.1
105 | Cc1csc(SCC(=O)Nc2nc(-c3ccccc3)cs2)n1 | 1.07
106 | CC(=C1C(=O)c2ccccc2C1=O)N1CCN(Cc2ccccc2)CC1 | -0.06
107 | O=C(Nc1nc2ccc(Cl)cc2s1)c1ccco1 | -0.371
108 | CCCCCn1nc(-c2ccccc2)c2nc3ccccc3nc21 | 14.9 (active)
109 | CCOc1cccc(C(=O)Nc2ccc3oc(Cc4ccc(Cl)cc4)nc3c2)c1 | -0.351
